High-throughput results (PubChem)
HCMV inh: inhibitors of human cytomegalovirus. HFF cells, HCMV-luciferase reporter, 72 h; stronger effect = lower value. 410,000 tested, 4.5% active. AID 1259415. activity change, negative = inhibition, % at 57.5 µM; in the data active = activity change below about -60%; inconclusive = no clear call, values can overlap the other calls; inactive = above about -39%
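Two-dose cell screen: HFF monolayers treated with compounds and infected with luciferase-expressing HCMV at 1 PFU/cell, 72 h at 37C, then lysed for luciferase measurement.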
Pf growth 96h: P. falciparum growth inhibition at 96 hours. P. falciparum luciferase reporter growth, 96 h. Potency, µM (highest dose often 28.7 µM), most hits filed as inhibitors. 320,000 tested, 6.9% active. AID 504834
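Luminescence readout: decreased luciferase signal marks inhibited growth of reporter-expressing P. falciparum in infected red cells (2% hematocrit, 0.05% parasitemia final), exposed to compound two generations (96 h, 37 C, 5% CO2).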
Pf growth 48h: P. falciparum growth inhibition at 48 hours (one generation); P. falciparum luciferase growth in erythrocytes, 48 h; Potency, µM (titrated, usually from 28.7 µM), hits mostly inhibitors; 310,000 tested, 5.9% active
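In quantitative HTS format, infected erythrocytes bearing luciferase-reporter parasites were treated for a single generation at 37 C. Luminescence after adding detection reagent served as the growth measure.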
CHX counter: counter-screen for Shiga toxin inhibitors: cycloheximide protein synthesis inhibition; cell reporter, cycloheximide protein synthesis inhibition counterscreen; max response, %; 300,000 tested, 12% active; in the data active = max response mostly above about 13%, no sharp cut-off; inactive = mostly below about 14%; note: read at 38.3 µM for the half of the compounds with a filed dose
Shiga inhibitor: blocks Shiga toxin action in Vero cells; inhibition, % at 38.7 µM; 290,000 tested, 9.2% active; Vero cells, Shiga toxin protein synthesis inhibition reporter; AID 2315; in the data active = inhibition mostly above about 28%, no sharp cut-off; inactive = mostly below about 43%
A number is an active result; - = inactive; ? = inconclusive; . = no result given. An excerpt weighted towards active compounds, which were near 20% of everything screened. Unless noted, calls come from the whole dose curve; as a rule, active = well fitted inhibition curve with a large enough effect; inconclusive = small, poorly fitted or top-dose-only effect, or another doubt; inactive = no such curve, though single readings can be large or run the other way.

SMILES	HCMV inh	Pf growth 96h	Pf growth 48h	CHX counter	Shiga inhibitor
CCNC(=S)NNC(=O)c1cc(-c2cccnc2)nc2ccccc12	-	-	-	-	-
COc1ccccc1N1CCN(C(=O)c2ccc3c(c2)N(Cc2cc(C)ccc2C)C(=O)c2ccccc2S3(=O)=O)CC1	-66.8	.	.	.	.
COC(=O)c1ccc(-c2ccc(C3C4C=CCC(C)C4C(=O)N3Cc3ccccc3)c(F)c2)cc1 (centres undefined)	.	.	.	-	-
COc1ccc(C)cc1NC(=O)C(=O)N/N=C(\C)CC(=O)Nc1cccnc1	-	-	-	-	-
CCOC(=O)c1ccc(CSc2nnc(N)s2)cc1	-	-	-	39	92
CCOc1ccc(OCCC(=O)OCC(=O)NCCc2ccc(S(N)(=O)=O)cc2)cc1	-73.4	-	-	.	.
COc1ccc(CCNC(=O)CSc2nn(-c3ccccc3)c(=S)s2)cc1OC	-	?	10µM	-	-
COCC(=O)N(CCc1ccc(OC)cc1)Cc1nc2ccccc2c(=O)[nH]1	-	-	?	-	-
O=C(NCc1nc2ccccc2[nH]1)C1=C[C@@H](c2ccc(Br)cc2)C[C@@H](OCCCCO)O1	-	?	?	-	-
CN(C)c1ccc(/C=N/Nc2nc3ccccc3o2)cc1	-	-	-	-	-
Cc1ccc2c(C)nc(Nc3nc(CSc4nc5ccccc5[nH]4)cc(=O)[nH]3)nc2c1	?	?	10µM	-	-
O=C(NC1(C(F)(F)F)NC(=O)N(CCc2ccccc2)C1=O)c1ccccc1Cl (centres undefined)	-	.	.	.	.
COc1cccc(C(Nc2ccccc2)c2ccc3ccc(C)nc3c2O)c1 (centres undefined)	-	.	.	.	.
COc1cccc(C(=O)N2CCn3c2nc2ccccc23)c1	?	?	-	24	-
O=c1oc2ccc(Br)cc2cc1-c1nc(-c2ccccc2)no1	-	.	.	.	.
CCOC(=O)CN1N=C(/C=C/c2ccccc2)CCC1=O	-	.	.	.	.
CCOC(=O)[C@]12CCCC=C1N(Cc1ccc3c(c1)OCO3)C(=O)[C@H](CC(=O)NCc1ccc(C)o1)C2	-	.	.	.	.
CCCCNc1nc2c(S(=O)(=O)c3ccc(Cl)cc3)nnn2c2ccsc12	-	.	.	.	.
CCN(CC)S(=O)(=O)c1ccc(C(=O)NC(C)(C)C)cc1	-	-	-	-	-
CC(C)C[C@@]12C(=O)N(c3ccc(Br)cc3)C(=O)N1[C@H](c1ccc(Br)cc1)[C@@H]1C(=O)N(C(C)(C)C)C(=O)[C@@H]12	-	?	-	-	-
Cc1ccc(NC(=O)CSc2nc(=O)n(Cc3ccco3)c3c2CCC3)cc1F	-	.	.	.	.
CCOc1cc(C(=O)N2CCc3c([nH]c4ccccc34)C2c2ccccc2)cc(OCC)c1OCC (centres undefined)	-	.	.	.	.
CCOC(=O)Cc1ccc2sc(-c3ccccc3)nc2c1	-	-	-	58	31
O=C(NC(=S)Nc1cc(C(F)(F)F)ccc1N1CCOCC1)c1sc2ccccc2c1Cl	-	3.3µM	2.1µM	-	-
Cc1ccc(NC(=O)NCc2c(C)nn(C)c2C)cc1Cl	-	?	-	26.2	74.8
SMILES	HCMV inh	Pf growth 96h	Pf growth 48h	CHX counter	Shiga inhibitor
CCCCn1nnnc1C(c1cc2ccccc2o1)N(Cc1ccccc1)Cc1ccccc1 (centres undefined)	-	.	.	.	.
Cc1ccccc1-c1csc(C(C)(O)c2cccnc2)n1 (centres undefined)	-	.	.	.	.
O=C(COC(=O)c1cccnc1Cl)Nc1ccc2c(c1)OCO2	-	-	-	32	97
O=C(CN1C(=O)c2cccnc2Oc2ccc(Cl)cc21)NC1CCCC1	-	-	?	-	-
CC(C)(C)c1ccc(C(=O)N2CCCC(c3nc4c(nnn4Cc4cccc(F)c4)c(=O)[nH]3)C2)cc1 (centres undefined)	-	.	.	.	.
CC1CN(S(=O)(=O)N2CCOCC2)CCN1S(=O)(=O)N1CCOCC1 (centres undefined)	-	?	-	-	-
O=[N+]([O-])c1cccnc1S(=O)(=O)c1ccccc1	-99.4	10.4µM	?	-	-
Brc1ccc(NCc2cccc3ccccc23)nc1	-	-	.	27	-
Cn1cccc1-c1cc(C(=O)N/N=C/c2cc(Br)ccc2O)[nH]n1	-95.4	-	?	-	-
CNc1c([N+](=O)[O-])cnn1-c1ccccc1F	-	-	-	40.5	-
OCc1ccccn1	.	-	-	.	.
CC(=O)Nc1ccc(C=NNc2nnc(NN=Cc3ccc(NC(C)=O)cc3)c3ccccc23)cc1	-	.	.	.	.
CC1CCC(NC(=O)CCNS(=O)(=O)c2ccc3c(c2)CCC(=O)N3)CC1 (centres undefined)	-	-	-	-	-
COc1ccc([C@@H]2[C@@H]3C(=O)N(C(C)(C)C)C(=O)[C@@H]3[C@]3(CC(C)C)C(=O)N(c4cccc(Br)c4)C(=O)N23)cc1	-	3.7µM	?	-	-
